The list is not random: actives were taken first. Their share in the collection is about 0.41%.
TRPML1 inh – qHTS for Inhibitors of the Human Mucolipin Transient Receptor Potential 1 (TRPML1) | AID 624415, 2012 | activity change, negative = inhibition, % (no concentration beside the values) | 390,000 compounds, 0.02% hits | TRPML1-inducible cells, Ca2+ dye fluorescence, FDSS; stronger effect = lower value; inhibition of EC80 agonist-evoked calcium signal | Mucolipin-1 (Homo sapiens), Q9GZU1; in the data active means activity change below about -50%; inconclusive means between about -30% and that limit;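 further: stimulus is agonist 54-4 at its EC80 concentration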
Target sequence (Q9GZU1 whole entry, looked up): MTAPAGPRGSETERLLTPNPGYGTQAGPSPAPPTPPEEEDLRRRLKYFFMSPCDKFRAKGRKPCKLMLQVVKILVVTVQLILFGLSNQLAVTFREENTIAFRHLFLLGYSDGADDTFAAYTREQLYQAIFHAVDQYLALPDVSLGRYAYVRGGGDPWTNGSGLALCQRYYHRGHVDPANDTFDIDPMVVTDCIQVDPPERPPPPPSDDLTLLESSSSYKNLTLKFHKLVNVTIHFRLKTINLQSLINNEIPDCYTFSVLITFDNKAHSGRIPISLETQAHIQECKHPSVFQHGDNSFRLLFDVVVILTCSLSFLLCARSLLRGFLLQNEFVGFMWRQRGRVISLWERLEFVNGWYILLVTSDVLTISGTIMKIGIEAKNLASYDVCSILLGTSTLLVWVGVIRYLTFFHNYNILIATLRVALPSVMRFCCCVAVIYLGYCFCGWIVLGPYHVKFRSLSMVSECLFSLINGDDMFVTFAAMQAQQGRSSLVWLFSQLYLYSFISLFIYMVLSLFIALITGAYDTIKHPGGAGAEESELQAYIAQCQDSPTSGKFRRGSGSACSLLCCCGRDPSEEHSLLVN
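TRPML1-DL cells, Tet-induced overnight (~16 h, 37 °C) at 1,500 cells/well, were loaded with Ca8 no-wash dye plus quencher for 45-90 min at room temperature. Compounds were pinned during FDSS kinetic reading; agonist 54-4 at EC80 (4 uM final) then added.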
TRPV1 potentiator – HTS Assay for Compounds that Act as Potentiators of the Vanilloid Receptor 1 | Transient receptor potential cation channel subfamily V member 1 (Homo sapiens), Q8NER1 | TRPV1-expressing cells, Fluo-8 calcium influx, capsaicin EC20 potentiation | potentiation, % at 8.33 µM | 320,000 compounds, 0.02% hits; in the data active means potentiation above about 80%; inconclusive means between about 30% and that limit
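TRPV1-expressing cells were cultured overnight at 35.5C and loaded with Fluo-8 calcium dye for 40 to 90 min at room temperature. After a 10 s baseline, compound was added and calcium influx was read kinetically for 3 min (ex 480/em 520 nm).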
TRPML1 agonist – qHTS for Agonists of the Human Mucolipin Transient Receptor Potential 1 (TRPML1) | 410,000 compounds, 0.12% hits | AID 624414, 2012 | activation, % (no concentration beside the values) | TRPML1-expressing cells, Ca2+ dye fluorescence, FDSS; in the data active means activation above about 50%; inconclusive means mostly about 30% to 49%
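TRPML1-DL cells, Tet-induced overnight (~16 h, 37 degrees C), loaded 45-90 min at room temperature with Ca8 no-wash calcium dye plus quencher. FDSS fluorescence: 10 s baseline, compound pin-transfer, 110 s agonist read, then EC80 54-4 (4uM final) and 110 s antagonist read.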
TRPV1 ag – HTS Assay for Compounds that Act as Agonists of the Vanilloid Receptor 1; activation, % at 8.33 µM; AID 540275, 2011; 320,000 compounds, 0.19% hits; Transient receptor potential cation channel subfamily V member 1 (Homo sapiens), Q8NER1; TRPV1-expressing cells, Fluo-8 calcium influx, agonist mode; in the data active means activation above about 80%; inconclusive means between about 30% and that limit
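Fluo-8 calcium influx in TRPV1-expressing cells, kinetic read (ex 480/em 520 nm). Compound added and read 3 min for agonist activity, followed by capsaicin at EC20 final and 2 min further read for enhancement.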
A-T KAP1 phos – qHTS Assay for Identifying a Potential Treatment of Ataxia-Telangiectasia; F2112 A-T fibroblasts, KAP-1 phosphorylation AlphaLISA; neocarzinostatin DNA damage 30 min before lysis; Potency, µM (doses to about 57.5 µM), hits mostly activators; 320,000 compounds, 0.19% hits; AID 485349, 2010; active means well fitted activation curve with a large enough effect; inconclusive means small, poorly fitted or top-dose-only effect; inactive means no such curve, though single readings can be large or run the other way; further: nearly all actives have a fitted effect of over 45% in size
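ATM-like activity read as KAP-1 phosphorylation via AlphaLISA donor/acceptor antibody pairs after lysis and 6 hr at 25C. Cells were ATM-null patient fibroblasts (F2112, hTERT), dosed 60 min, then exposed to the DSB inducer NCS for 30 min.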
A number is an active result; n = inactive; u = inconclusive; x = not tested or not shown.

SMILES	TRPML1 inh	TRPV1 potentiator	TRPML1 agonist	TRPV1 ag	A-T KAP1 phos
CCCCCCCCCCCCCCCC[n+]1ccc(C)cc1	x	x	n	x	x
CC(C)(C)c1ccc2c(c1)OC(C(=O)N/N=C\c1ccc[nH]1)CO2 (centres undefined)	n	n	n	u	n
COc1ccc(NC2CCCN(C(=O)CCOc3ccccc3)C2)cc1 (centres undefined)	n	n	n	82	n
COc1ccc(-c2sc3cc4c(cc3c2C#Cc2cncn2C)OCO4)cc1	n	x	n	x	n
C[C@H](O)[C@@H]1CN2CCc3c([nH]c4ccccc34)[C@@H]2C[C@@H]1N(C)Cc1cc(Cl)cc(Cl)c1	n	x	69	x	x
Cc1ccc(C(C)NC(=S)NCc2ccc(F)cc2)cc1C (centres undefined)	n	n	n	80	n
CC(C)(C)S(=O)(=O)c1cnc2c(S(=O)(=O)c3ccccc3)cnn2c1N	n	n	n	n	n
O=C(NCCSCc1c(F)cccc1Cl)Nc1ccccc1	n	n	n	83	n
N=C1/C(=C\c2coc3ccccc3c2=O)C(=O)N=C2SC(c3ccncc3)=NN12	n	n	112	91	n
CCCCCC(=O)NC(NC(=S)N1CCOCC1)C(Cl)(Cl)Cl (centres undefined)	n	n	n	83	n
CCOCC(=O)Nc1nnc(Cc2ccc(OC)c(OC)c2)s1	n	n	n	n	n
CCN1CCN(S(=O)(=O)c2ccc(Cl)c(C(=O)Nc3ccccc3N3CCCC3)c2)CC1	n	n	n	n	n
Cc1nc2c(S(=O)(=O)c3ccccc3)cnn2c(C)c1C	n	82	n	n	n
Cc1sc2ncnc(NCC(c3ccco3)N(C)C)c2c1C (centres undefined)	n	n	n	86	n
COc1ccc(NC(=S)NCc2ccc(F)cc2)cc1	n	n	n	n	22µM
C=Nc1ccc(/C=C/c2ccnc3ccccc23)cc1	x	x	n	x	x
Cc1c(CCC(=O)NCCCCCC(=O)O)c(=O)oc2cc3occ(-c4ccccc4)c3cc12	n	n	n	n	8.9µM
CC(C)Cc1nn2c(=O)cc(COC(=O)c3ccc(NC(=O)c4cccs4)cc3)nc2s1	-68	x	n	x	x
O=C1c2ccccc2S(=O)(=O)c2cc(C(=O)N(c3ccccn3)c3ccccn3)ccc21	n	n	64	n	n
COc1cc(O)c2c(c1)OC(c1ccc(O)cc1)CC2=O (centres undefined)	x	n	x	n	40µM
O=C(Nc1ccc(Cl)cc1)c1ccc(Br)cc1F	n	n	n	83	n
CCCCN(CCCC)c1ccc(/C=C/c2ccnc3ccccc23)cc1	x	x	n	x	x
CC(=O)Nc1ccc(/C=C2\C=Cc3ccccc32)cc1	x	x	n	x	x
Cc1ccc(NC(=O)C2(c3ccccc3)CC2(Cl)Cl)cc1C (centres undefined)	n	n	n	n	n
O=S1(=O)CCOC[C@H](c2ccccc2)N1Cc1ccc(Cl)c(Cl)c1	x	x	n	x	x
SMILES	TRPML1 inh	TRPV1 potentiator	TRPML1 agonist	TRPV1 ag	A-T KAP1 phos
Cc1ccccc1N1C(=O)c2ccccc2C1O (centres undefined)	n	n	n	n	40µM
COc1ccc(/C=N/NC(=O)c2[nH]c3ccc(Br)cc3c2-c2ccccc2)c(C(=O)O)c1OC	n	n	n	n	n
Cc1ccc(NC2CCCN(C(=O)CCC(=O)c3ccccc3)C2)cc1C (centres undefined)	n	n	n	92	n
CN(C)c1cccc(-c2nnc(SCC(=O)NCc3ccco3)n2C)c1	x	x	n	x	x
CCOC(=O)c1ccc(NC(=O)c2ccc(NC(=O)c3ccccc3)cc2)cc1	n	n	n	n	x
COc1cccc(N2CCN(c3nc(C)cc(=O)[nH]3)CC2)c1	x	n	x	97	n
COc1ccc(CNC(=O)CCSc2ccc(F)cc2)cc1OC	n	n	n	84	n
C(=C1C=c2ccccc2=C1)c1ccc(N=Nc2ccc(C=C3C=c4ccccc4=C3)cc2)cc1	x	x	n	x	x
COc1ccccc1OC(=O)CCN1c2ccccc2Sc2ccccc21	n	u	n	n	n
CCCCNC(=O)C[C@@H]1C[C@@]2(C(=O)OCC)CCCC=C2N(Cc2ccc3c(c2)OCO3)C1=O	x	x	n	x	x
